For 112 molecules, INHIBITION results are on record in ChEMBL document CHEMBL4513216, “Probing the Open Global Health Chemical Diversity Library for Multistage-Active Starting Points for Next-Generation Antimalarials” (ACS Infect Dis, 2020).

The campaign covered roughly 69,000 compounds. About 8,600 (12%) showed an effect of 50% or more. Shown is part of a subset that was picked to be rich in strong results.

The test system of this assay is Plasmodium berghei. As to the kind of experiment: Screen against P. berghei liver stage (PbLuc), transformed with Luciferase, at 10uM. The class given is functional, HepG2. To be noted: tested at 10 uM.
Take `COC(C)(C)CNC(=O)c1cn(-c2cccc(Cl)c2F)nn1`: the INHIBITION turned out to be 18.7%.
For `O=C(NC1CC1)c1ccnc(-c2cc(NCCO)nc3[nH]ccc23)c1` the value was -20.1%.
For the molecule `CCC(=O)N1CCC2(CC1)CC(N1CCOCC1)c1cc(C)ccc12` (configuration not stated), the INHIBITION is reported as 61.8%.
In the case of `CS(=O)(=O)Nc1ccn(Cc2ccc(F)cc2Cl)n1`, the INHIBITION is on record as 31.7%.
To `CC(C(=O)N1CCOCC1)n1cncn1` (configuration not stated) belongs -18.8%; to `CN(Cc1ccc(N2CCOCC2)cc1)Cc1noc(C(C)(C)C)n1`, -8.51%.
For `CCOc1nc2cnccc2n(CC(=O)NCc2ccc(C)cc2)c1=O` the value was 53.1%; for `CN(C)C(CNC(=O)NCCc1cccc(O)c1)c1ccco1` (configuration not stated), 41.4%.
Regarding `O=C(c1ccnnc1)N1CCC2(CC1)CC(N1CCOCC1)C2`, the INHIBITION amounted to 27.4%.
On to `COc1ccccc1CCN(C)C(C)c1nc(-c2cccnc2)no1` (configuration not stated), for which the INHIBITION was 68.1%.
To `Cc1ccc2oc(SCC(N)=O)nc2n1` belongs 18.4%; to `CCN1C[C@H]2[C@@H](C1)N(S(=O)(=O)c1ccccc1)CC[C@H]2OC`, 41.6%.
As for `CC(C)(C)c1nnnn1CC(=O)N(CCC#N)c1ccccc1`, the INHIBITION is on record as 65.6%.
To `Cc1nnc2n1CCN(Cc1nc3c(F)cccc3[nH]1)C2` belongs -43.5%.
`CC(C)N(C)Cc1cncc2c1CCN(C1CCOCC1)C2`: the INHIBITION worked out at 25.6%.
Regarding `CS(=O)(=O)N1C[C@@H]2COC[C@H](C(=O)Nc3cnccn3)[C@@H]2C1`, the INHIBITION came out at 45.2%.
Regarding `O=C(c1ccsc1)N1CCO[C@@H]2CN(Cc3ccccn3)CC[C@@H]2C1`, the INHIBITION was -31.3%.
For the molecule `CC[C@@H](C)[C@@H](N)C(=O)Nc1cccc(-c2cnc(N(C)C)nc2)c1`, the INHIBITION is recorded as 76.8%.
For `CCCn1nccc1NC(=O)CN1CCCC1Cn1cc(C)cn1` (configuration not stated), the INHIBITION turned out to be 42.3%.
To `COc1ccccc1OCc1cc(C(=O)NC[C@@H]2CCCN2)n[nH]1` belongs 82.9%; to `CSc1ncccc1C(=O)N1CCCC1c1ccc(C(=O)N(C)C)s1` (configuration not stated), 65.2%; to `Cc1cc(C)nc(N2CCN(C(=O)c3ccc(C4CCCO4)s3)CC2)n1` (configuration not stated), 36.8%.
In the case of `Cc1cccc(-c2nccn2-c2cccc(CC(=O)O)c2)n1`, the INHIBITION turned out to be 11.9%.
To `Cc1occc1C(=O)N1CCc2c(COCC3CC3)cncc2C1` belongs 27.9%; to `Cc1cnn(CC2CCCN2C(=O)c2nccnc2N)c1` (configuration not stated), 43.2%.
Take `CN1CCCC(C(=O)N2CCC(Oc3ccccn3)CC2)C1` (configuration not stated): the INHIBITION is recorded as 25.3%.
For `CC(=O)c1ccc(-c2cnn(CC(=O)Nc3ccnn3C)c2)nc1` the value was 46.1%; for `CCC(CNC(=O)c1ccccn1)N1CCc2ccccc2C1` (configuration not stated), 40.5%.
To `COc1ccccc1-c1cc(C(=O)N(C)C)c2cnn(C)c2n1` belongs -8.9%; to `CN1CCCC(CCC(=O)N2CCc3c(nc(CC4CC4)[nH]c3=O)C2)C1` (configuration not stated), 49.3%; to `CCCNC(=O)C1CCN(Cc2csc(CC)n2)CC1`, 15.3%.
For the molecule `Cn1cncc1C(=O)N1CCCC(c2ccn[nH]2)C1` (configuration not stated), the INHIBITION stood at -35.9%.
As to `CC(C)OCCOCc1cccc(NC(=O)NCc2ccncc2)c1`, the INHIBITION came to -18.2%.
For `CC(C)C1CN(S(=O)(=O)C2CC2)CCCN1Cc1ccc(F)cc1` (configuration not stated), the INHIBITION is listed as 45.6%.
To `CC(C)NC(=O)Nc1ncc(-c2cccnc2)s1` belongs -42.9%.
For `N#Cc1c(-c2ccccc2)csc1N` the value was 49.7%; for `Cc1ccc(NCc2cn3c(n2)CN(Cc2ccoc2)CC3)nn1`, 26.5%; for `CCc1nc(C2CCCN2CC(=O)Nc2cc(C)no2)no1` (configuration not stated), -14.7%.
Regarding `O=c1[nH]c2c(c(=O)n1C1CCCCC1)CCC2NCc1ccccc1` (configuration not stated), the INHIBITION came out at 52.1%.
For `Cc1cc(F)c(S(=O)(=O)NCCCN2CCC(O)CC2)cc1F` the value was -1.53%; for `COc1ccc(C(=O)N2CCC(Nc3ccc(C)nn3)CC2)cc1`, 42%.
For `Fc1cccc(Cl)c1CNCCCOc1ccccn1` the value was 2.61%; for `Cc1cc(C)n(C2CN(CC(=O)NC(C3CC3)C3CC3)C2)n1`, 17.4%; for `CS(=O)(=O)NCC(Cc1cccc(F)c1)N1CCNC1=O` (configuration not stated), 15.7%.
For `Cc1ncc2c(n1)CCN(C(C(N)=O)c1ccccc1)C2` (configuration not stated) the value was -4.4%.
Turning to `CC(C)N(C)Cc1cnc2n1CCN(C(=O)Cc1ccccn1)C2`, the INHIBITION is 24.3%.
In the case of `CCCC1CN(CC(C)C)C(=O)c2cccnc2O1` (configuration not stated), the INHIBITION came out at 6.34%.
For `CSCc1noc(CNC(=O)C2CCN(C3CCCCC3)CC2)n1` the value was 53.9%; for `CSc1ccc(-c2noc(CN(Cc3ccccc3)C(C)C)n2)cc1`, 46.1%.
For `CC(C)c1cc(C(=O)NCCN2CCCCC2CO)on1` (configuration not stated) the value was 15%; for `O=C(CSc1ccccn1)N1C[C@@H]2CC[C@H]1CN(Cc1cscn1)C2`, -38.9%; for `O=S(=O)(C1CC1)N1CCC2(CN(c3ncccn3)C2)C1`, 54.8%.
For `COc1ccc(-c2cc(C(=O)NCCn3ccnc3)n(C)n2)cc1` the value was -5.8%; for `O=C(NC1CCCC1)c1ccnc(C2CCNCC2)c1`, -11.3%.
Take `CN(C)C[C@@H]1CCC[C@@H]2CN(c3ncccn3)C[C@@H]21`: the INHIBITION is 16.1%.
To `O=C(NCCC1CCN(CC(F)(F)F)CC1)C1CCOC1` (configuration not stated) belongs 26.1%; to `O=C(CCc1c(F)cccc1F)N1CCCCC1Cn1cccn1` (configuration not stated), 15.6%; to `Cc1noc(C)c1CN1CC2(CCCCN2c2cncnc2)CC1=O` (configuration not stated), 65.9%.
For `COc1ccccc1N1CCN(C(=O)Cn2nc(C)cc2C)CC1(C)C` the value was 52.8%; for `Cc1cnc(N2CCCC(c3ccccc3)C2)nc1-c1ccnn1C` (configuration not stated), 71%; for `Cc1ncsc1C(=O)N1CC(C)Sc2ccccc21` (configuration not stated), 44%.
To `O=S(=O)(CCCNC1CCc2ncnn2C1)c1ccccc1` (configuration not stated) belongs 31.3%.
For the molecule `COCCCC(=O)NCc1cccc(NC(N)=O)c1`, the INHIBITION is listed as 15.8%.
For `C[C@@H]1C(=O)NC[C@H]2CN(Cc3ccc4c(c3)OCO4)C[C@H]21` the value was 30.9%; for `COc1cccc2c(=O)n(CCN3CCNCC3)cnc12`, -109%; for `O=C(CCc1nnc2ccccn2c1=O)NCc1ccc2c(c1)OCO2`, 57%.
As to `CC(C)S(=O)(=O)NC(=O)CC(c1ccccc1)C(F)(F)F` (configuration not stated), the INHIBITION is on record as 31.3%.
As for `O=C(c1ccncc1)N1CCC2(CC1)CCN(C(=O)c1cccnc1)C2`, the INHIBITION amounted to 53.9%.
For `Cc1noc(C)c1CNc1cccc(C(=O)N2CCCC(O)C2)c1` (configuration not stated), the INHIBITION was 20.6%.
Take `COc1ccc(C(=O)NCC2CCCN(C3CCOCC3)C2)c(O)c1` (configuration not stated): the INHIBITION worked out at 57.4%.
For `CCC(=O)N1CCC(O)(c2ncc(OC)nc2OC)CC1` the value was 0.0932%; for `Cc1nc(C(C)C)sc1C(=O)NCCNc1ncccn1`, 26.5%.
For `CN(C)c1ncc(-c2ccc(C(N)=O)cc2)c(C2CNCCO2)n1` (configuration not stated) the value was -28.9%.
Take `CN(C)CC(=O)N1CC2(CCN(S(=O)(=O)c3ccccc3)C2)C1`: the INHIBITION is given as -25.8%.
As to `CCCc1nnc(NCCc2noc(C3CCC3)n2)o1`, the INHIBITION worked out at 12.7%.
Take `O=C(c1ccccc1F)N1C[C@@H]2COC[C@]2(COCc2cccnc2)C1`: the INHIBITION turned out to be 10%.
To `CC(CC(=O)N1CCCN(Cc2nccn2C)CC1)n1cccc1` (configuration not stated) belongs 18.9%.
For `Cc1cc2ncn(C[C@]3(O)CCCN4CCCC[C@@H]43)c2cc1C` the value was 49.4%; for `CC1c2ncc(Cn3cccn3)n2CCN1Cc1ccccn1` (configuration not stated), 58.4%.
As to `CCCn1cc(C(=O)N2CCOC(c3nc(-c4cccs4)no3)C2)cn1` (configuration not stated), the INHIBITION is listed as 48.6%.
For `O=C(NCCNc1ccccn1)N1CCC(O)CC1` the value was 7.585%; for `CCc1ccc(N2CCC(NS(=O)(=O)N(CC)CC)CC2)cc1`, 53.4%; for `O=S(=O)(c1ccc(N2CCCCC2)c2nonc12)N1CCCCC1`, 30%.
To `CCc1csc(NC(=O)Nc2c(C)n[nH]c2C)n1` belongs -1.79%.
As to `Cc1ccc(OCCN(C)Cc2ccc(S(=O)(=O)N(C)C)o2)cc1`, the INHIBITION came to 47.7%.
To `O=C(c1cccnc1N1CCOCC1)N1CCCC(n2cccn2)C1` (configuration not stated) belongs -62.365%; to `CO[C@H]1CCN(C(=O)c2ccc3oc(C)cc3c2)C[C@@]12CCCO2`, 45.6%; to `COCc1ncn2c1CN(C(=O)c1cnc3ccccc3c1)CC2`, 33.2%.
On to `CC(C)CS(=O)(=O)N1C[C@@H]2C[C@H](C(=O)N3CCN(C)CC3)[C@H](C1)O2`, for which the INHIBITION stood at -1.28%.
For the molecule `COCCN1C(=O)C2(CCN(CC3CC3)CC2)c2ccccc21`, the INHIBITION came out at 55.7%.
Take `O=C(c1ccco1)N1C[C@@H]2OCCN(CCN3CCCC3)[C@@H]2C1`: the INHIBITION stood at 23.3%.
For `CC(C)NC(=O)CC1COC2(CCN(Cc3ccsc3)CC2)C1` (configuration not stated) the value was 13.7%; for `CCC(C)NC(=O)c1cccc(CNCc2csc(C(C)C)n2)c1` (configuration not stated), 64.5%.
For `O=C(C1CC1)N1CCN(Cc2ccncc2)c2ncccc2C1` the value was 5.56%; for `O=C(NCC(=O)N1CCCC1)c1nc(Cc2c(Cl)cccc2Cl)no1`, -32.8%.
Regarding `CCOCc1nc(-c2ccc(F)cc2Cl)n(C2CCN(C)CC2)n1`, the INHIBITION is listed as 8.51%.
For `CC(=O)N1CCC2(CCCN(Cc3ccc(Cl)c(C(F)(F)F)c3)C2)C1` (configuration not stated) the value was 59.7%; for `COc1ccc(CNC(=O)c2ccoc2CN2CCNC(=O)C2)cc1`, 29.3%; for `COc1cc(NC(=O)C2CC(=O)N(c3cccc(F)c3)C2)ncn1` (configuration not stated), 6.34%.
To `COc1ncc(C(F)(F)F)c(C(=O)O)c1Cl` belongs 24.2%; to `Cc1ccc([C@@]2(O)CC[C@@H]3CN(S(=O)(=O)c4cn(C)nc4C)C[C@@H]32)cc1`, 32.8%.
To `O=C(c1cnns1)N1CCN(Cc2ccc(F)cc2Cl)CC1` belongs -18.2%; to `O=C1COC2(CCN(CC3CCOCC3)CC2)CN1Cc1ccccn1`, 27.4%.
Consider `O=C(NCc1ccccc1CN1CCC(O)CC1)Nc1ccccc1`, for which the INHIBITION is listed as 40.2%.
For `O=C(Cc1cccc(F)c1)NCCNCc1cccnc1` the value was 33.3%; for `Fc1ccc(CN2CCO[C@H]3[C@H](OCc4ccncc4)CC[C@@H]32)cc1`, 92.8%.
In the case of `CCCNc1ncc(CN2CCC3(CCNC(=O)CC3)CC2)cn1`, the INHIBITION amounted to -41.8%.
For `CCCN1CCN(CC(O)c2ccc(OC(F)(F)F)cc2)CC1` (configuration not stated) the value was 33.7%; for `CC(=O)N1CCN(c2cc(CCNC(=O)C(C)C)nc(C3CC3)n2)CC1`, 18.3%.
For `CC(=O)c1ccc(N2CCCC(CO)(Cc3ccccc3F)C2)nc1` (configuration not stated) the value was 50.3%.
For the molecule `CN(C)C(=O)[C@H]1C[C@H]2[C@H](CCN2Cc2ccc3c(c2)OCO3)O1`, the INHIBITION turned out to be 18.5%.
`O=C(NCc1nnc2ccccn12)N1CCc2sccc2C1`: the INHIBITION was -27.6%.
